Here are results for 20 molecules from paper PMC7826789 (International Journal of Molecular Sciences, 2021).

Settings in all cases: Compound Concentration (nM):1000
One experiment concerns ROCK2.
The test system of the next experiment is ROS1.
Experiment [1] deals with RPS6KA4(Kin.Dom.1-N-terminal).
For experiment [2], the system named is RPS6KA4(Kin.Dom.2-C-terminal).
In experiment [3] the test system is RPS6KA5(Kin.Dom.1-N-terminal).
Experiment [4] concerns RPS6KA5(Kin.Dom.2-C-terminal).
The test system of experiment [5] is T1, RSK1(Kin.Dom.1-N-terminal).
T1 construct: gene RPS6KA1

Experiment [6] deals with T2, RSK1(Kin.Dom.2-C-terminal).
T2 construct: gene RPS6KA1

Experiment [7] has as its system T3, RSK2(Kin.Dom.1-N-terminal).
T3 construct: gene RPS6KA3

Experiment [8] deals with T4, RSK2(Kin.Dom.2-C-terminal).
T4 construct: gene RPS6KA3
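Also: KINOMEscan scanMAX binding as percent activity remaining versus control; lower means stronger binding.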

As to `COC(=O)Nc1nc2ccc(Oc3ccc(NC(=O)Nc4cc(C(F)(F)F)ccc4F)cc3)cc2s1.Cl` [GW693917A], the “Percent Control” value in the experiment on ROCK2 is 86%; with ROS1, 95%; in experiment [1], 100%; in experiment [2], 80%; in [3], 100%; in experiment [4] it was 100%. For the same molecule, the “Percent Control” value in experiment [5] was 99%; in experiment [6], 94%; in [7], 98%; in [8], 86%.

On to `Cl.O=C(Nc1ccc(Oc2ccc3[nH]c(NC(=O)c4ccccc4)nc3c2)cc1)Nc1cc(C(F)(F)F)ccc1F` [GW709042A], for which the “Percent Control” value in the experiment with ROCK2 was 85%; with ROS1 it was 67%; in [1], 100%; in experiment [2], 77%; in [3], 100%; in experiment [4], 88%. Further, the “Percent Control” value in experiment [5] was 100%; in experiment [6], 100%; in experiment [7], 100%; in [8] it was 90%.

As to `COc1ccccc1-c1cc(/C=C2\C(=O)Nc3ncc(Br)cc32)cc(Br)c1O` [GW442130X], the “Percent Control” value was 82% with ROCK2; 95% in the experiment with ROS1; 100% in experiment [1]; 68% in experiment [2]; 76% in experiment [3]; 46% in experiment [4]. Besides, the “Percent Control” value in experiment [5] is 100%; in [6] it was 58%; in experiment [7], 100%; in experiment [8], 79%.

Regarding `CCS(=O)(=O)c1ccc(OC)c(Nc2ncc(-c3cccc(F)c3)o2)c1` [GW621970X], the “Percent Control” value in the experiment with ROCK2 was 100%; with ROS1 it was 90%; in experiment [1] it was 100%; in [2], 94%; in experiment [3], 100%; in experiment [4] it was 100%. For the same molecule, the “Percent Control” value was 100% in [5], 100% in experiment [6], 100% in experiment [7] and 83% in experiment [8].

For `CC1=C(C(=O)Nc2ccc3[nH]ncc3c2)C(c2ccc3ccccc3c2)CC(=O)N1` (centres unmarked) [GSK270822A], the “Percent Control” value in the experiment with ROCK2 is 0%; in the experiment with ROS1, 81%; in experiment [1] it was 100%; in [2] it was 91%; in [3], 100%; in [4], 64%. In addition, the “Percent Control” value in experiment [5] is 91%; in experiment [6], 99%; in experiment [7] it was 72%; in [8], 75%.

In the case of `Cc1cc(O)cc(C)c1/C=C/c1cncc(C(N)=O)c1` [GW435821X], the “Percent Control” value in the experiment on ROCK2 is 100%; in the experiment on ROS1, 86%; in experiment [1] it was 100%; in [2], 98%; in [3], 100%; in [4], 100%. For the same molecule, the “Percent Control” value was 100% in [5], 100% in [6], 100% in experiment [7] and 96% in experiment [8].

Consider `NS(=O)(=O)c1ccc(N/N=C2\C(=O)Nc3ccc(C(=O)NCCc4c[nH]cn4)cc32)cc1` [GW300660X], for which the “Percent Control” value was 40% with ROCK2; 100% in the experiment with ROS1; 100% in experiment [1]; 80% in [2]; 100% in experiment [3]; 100% in experiment [4]. The “Percent Control” value in [5] was 100%; in experiment [6] it was 100%; in [7] it was 54%; in experiment [8] it was 100%.

As to `CN(C)c1cc2c(Nc3ccc4c(cnn4Cc4ccccc4)c3)ncnc2cn1` [GW282974X], the “Percent Control” value in the experiment with ROCK2 was 96%; in the experiment with ROS1, 100%; in [1], 93%; in experiment [2], 89%; in experiment [3], 100%; in experiment [4], 92%. Moreover, the “Percent Control” value is 97% in experiment [5], 100% in [6], 95% in experiment [7] and 100% in experiment [8].

In the case of `C/C(Nc1ccc(S(N)(=O)=O)cc1)=C1/C(=O)Nc2ccccc21` [GW335962X], the “Percent Control” value was 69% in the experiment on ROCK2; 76% in the experiment on ROS1; 96% in experiment [1]; 85% in [2]; 100% in experiment [3]; 100% in experiment [4]. Moreover, the “Percent Control” value in [5] was 100%; in experiment [6], 92%; in [7], 52%; in experiment [8], 89%.

With `COc1cccc(-n2ncc3c(N/N=C/c4ccncc4)ncnc32)c1` [GW784752X], the “Percent Control” value was 84% with ROCK2; 100% in the experiment with ROS1; 100% in experiment [1]; 70% in [2]; 100% in [3]; 100% in experiment [4]. The “Percent Control” value in experiment [5] was 94%; in [6], 100%; in experiment [7] it was 100%; in experiment [8], 86%.

With `COc1cc2ncnc(Nc3ccc4c(cnn4Cc4ccccc4)c3)c2cc1OC.Cl` [GW282449A], the “Percent Control” value in the experiment on ROCK2 was 100%; in the experiment with ROS1, 89%; in experiment [1], 42%; in experiment [2], 93%; in [3] it was 84%; in experiment [4], 100%. The “Percent Control” value in [5] is 100%; in [6] it was 100%; in [7] it was 100%; in experiment [8], 99%.

In the case of `CCn1c(-c2nonc2N)nc2c(C#CC(C)(C)O)nc(OCCNC)cc21.Cl` [GSK949675], the “Percent Control” value with ROCK2 was 78%; in the experiment with ROS1, 100%; in [1] it was 100%; in experiment [2], 5.9%; in [3], 91%; in experiment [4], 34%. Besides, the “Percent Control” value was 100% in [5], 100% in experiment [6], 97% in experiment [7] and 72% in experiment [8].

Turning to `NS(=O)(=O)c1ccc(N/N=C2\C(=O)Nc3ccc(C(=O)NCc4ccncc4)cc32)cc1` [GW300657X], the “Percent Control” value is 56% in the experiment on ROCK2; 100% in the experiment on ROS1; 87% in [1]; 42% in [2]; 100% in experiment [3]; 19% in [4]. Further, the “Percent Control” value in [5] was 94%; in experiment [6], 83%; in experiment [7] it was 79%; in experiment [8], 87%.

For the molecule `COc1ccc2[nH]c3c4[nH]c5ccc(OC)cc5c4c4c(c3c2c1)C(=O)NC4=O` [GW296115X], the “Percent Control” value with ROCK2 is 73%; with ROS1, 24%; in experiment [1], 71%; in [2] it was 25%; in experiment [3], 53%; in experiment [4], 66%. The “Percent Control” value in experiment [5] was 49%; in experiment [6] it was 100%; in experiment [7], 21%; in experiment [8] it was 95%.

Consider `COc1ccc(COc2ccc(Cc3cnc(N)nc3N)cc2OC)cc1` [GW632580X], for which the “Percent Control” value in the experiment with ROCK2 is 95%; with ROS1, 82%; in experiment [1], 100%; in experiment [2] it was 77%; in [3], 97%; in [4], 87%. For the same molecule, the “Percent Control” value in experiment [5], in experiment [6], in experiment [7] and in experiment [8] was 100% each time.

Consider `O=C(Nc1n[nH]c2nc(-c3ccc(O)cc3)c(Br)cc12)C1CC1` [SB-725317], for which the “Percent Control” value is 98% in the experiment with ROCK2; 91% in the experiment with ROS1; 100% in [1]; 1.2% in experiment [2]; 100% in experiment [3]; 43% in experiment [4]. Also, the “Percent Control” value is 100% in experiment [5], 100% in experiment [6], 65% in [7] and 97% in [8].

As for `NS(=O)(=O)c1ccc(Nc2ncc(-c3ccccc3)o2)cc1` [GW572399X], the “Percent Control” value in the experiment on ROCK2 is 91%; in the experiment with ROS1, 100%; in [1], 100%; in [2], 89%; in experiment [3], 100%; in experiment [4] it was 100%. Also, the “Percent Control” value in experiment [5] is 100%; in experiment [6] it was 100%; in [7], 98%; in [8], 98%.

In the case of `Cl.O=C(O[C@H]1CN[C@H](C#Cc2cc3ncnc(Nc4ccc5c(cnn5Cc5ccccc5)c4)c3s2)C1)N1CCOCC1` [GSK200398A], the “Percent Control” value is 84% with ROCK2; 73% in the experiment with ROS1; 97% in experiment [1]; 88% in experiment [2]; 100% in [3]; 100% in experiment [4]. In addition, the “Percent Control” value is 96% in experiment [5], 97% in experiment [6], 95% in [7] and 93% in [8].

With `CCS(=O)(=O)c1ccc(OC)c(Nc2ncc(-c3cccc(OC)c3)o2)c1` [GW580509X], the “Percent Control” value was 88% with ROCK2; 92% in the experiment with ROS1; 100% in experiment [1]; 100% in experiment [2]; 100% in [3]; 100% in experiment [4]. In addition, the “Percent Control” value in experiment [5], in experiment [6], in experiment [7] and in [8] was 100% each time.

As to `Cl.c1ccc(Cc2nc3ccc(Nc4ncnc5ccccc45)cc3[nH]2)cc1` [GR269666A], the “Percent Control” value is 98% with ROCK2; 76% in the experiment with ROS1; 100% in experiment [1]; 100% in [2]; 100% in [3]; 100% in experiment [4]. In addition, the “Percent Control” value in experiment [5] is 100%; in experiment [6] it was 100%; in experiment [7] it was 100%; in experiment [8], 97%.
